# Data as given in PubChem BioAssay (NCI).
# About 79,000 compounds went through this panel and 15% of them were active in at least one assay; those are over-represented in the sample as a whole. Unmarked numbers belong to inactive results. The source made the active and inactive calls. Cut-off read from the data, not from the text of the source: active = growth inhibition above about 70%; inactive = the rest.
# How the values were obtained:
# [1] = NCI Yeast Anticancer Drug Screen. Data for the rad52 strain (AID 147);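 note: 0% = growth of vehicle-treated control cultures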; conditions: S. cerevisiae rad52 mutant growth inhibition, stronger effect = higher value
# How it was run: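 Screen used a yeast mutant impaired in DNA repair. After compound exposure, growth was measured. Values reflect inhibition compared with vehicle-treated cells.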
# [2] = NCI Yeast Anticancer Drug Screen. Data for the wt1 strain (AID 149);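 note: 0% = growth of vehicle-treated wt1 cultures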; conditions: S. cerevisiae wt1 strain (SPY 50644) growth inhibition, stronger effect = higher value
# How it was run: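 Growth inhibition read against vehicle controls after compound exposure of the wt1 yeast strain.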
# [3] = NCI Yeast Anticancer Drug Screen. Data for the rad50EPP+ strain (AID 151);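 note: 0% = growth of vehicle-treated control cultures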; conditions: S. cerevisiae rad50 mutant strain, stronger effect = higher value
# How it was run: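 Exposing the rad50EPP+ strain to each compound, growth was compared with vehicle-only cultures to give inhibition.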
# [4] = NCI Yeast Anticancer Drug Screen. Data for the mgt1 strain (AID 153); conditions: S. cerevisiae mgt1 mutant growth inhibition, stronger effect = higher value
# How it was run: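 Genetically defined yeast (mgt1) treated with compound; inhibition of growth expressed against vehicle-treated controls.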
# [5] = NCI Yeast Anticancer Drug Screen. Data for the rad50 strain (AID 155);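 note: 0% = growth of vehicle-only cultures of the same strain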; conditions: S. cerevisiae rad50 strain growth inhibition, stronger effect = higher value
# How it was run: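 Readout: growth inhibition relative to vehicle-treated cultures. Compound exposure was carried out in a genetically defined yeast strain deficient in DNA damage repair.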
# [6] = NCI Yeast Anticancer Drug Screen. Data for the mec2-1 strain (AID 157); conditions: S. cerevisiae mec2-1 strain, stronger effect = higher value
# How it was run: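 Readout is yeast growth inhibition, normalised to vehicle-treated controls, in the mec2-1 strain exposed to compound.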
# [7] = NCI Yeast Anticancer Drug Screen. Data for the rad14 strain (AID 159);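 note: 0% = growth of vehicle-treated control cultures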; conditions: S. cerevisiae rad14 strain growth inhibition, stronger effect = higher value
# How it was run: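 Growth inhibition vs vehicle controls; genetically altered yeast strain (DNA damage repair defect) treated with test compounds.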
# [8] = NCI Yeast Anticancer Drug Screen. Data for the sgs1 mgt1 strain (AID 161);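 note: 0% = growth of cultures given vehicle only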; conditions: S. cerevisiae sgs1 mgt1 strain, stronger effect = higher value
# How it was run: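 This yeast growth screen uses a strain with defined DNA-repair lesions; compound-treated growth is compared with vehicle-treated growth.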
# [9] = NCI Yeast Anticancer Drug Screen. Data for the CLN2oe strain (AID 163);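 note: 0% = growth of vehicle-only control cultures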; conditions: S. cerevisiae CLN2oe strain, stronger effect = higher value
# How it was run: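 Values reflect how much compound exposure reduced yeast growth, referenced to vehicle-exposed cells. Assay organism is a strain with a defined genetic change affecting cell-cycle control.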
# [10] = NCI Yeast Anticancer Drug Screen. Data for the cln2 rad14 strain (AID 165);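 note: 0% = growth equal to vehicle treated cultures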; conditions: S. cerevisiae cln2 rad14 strain, stronger effect = higher value
# How it was run: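 Relative to vehicle controls, growth inhibition of compound-treated cln2 rad14 yeast was recorded.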
# [11] = NCI Yeast Anticancer Drug Screen. Data for the bub3 strain (AID 167); conditions: S. cerevisiae bub3 mutant strain, stronger effect = higher value
# How it was run: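 Readout: yeast growth inhibition, expressed relative to vehicle-only wells. The test organism is a mutant strain from a panel with lesions in DNA repair or checkpoint genes.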
# [12] = NCI Yeast Anticancer Drug Screen. Data for the wt2 strain (AID 169);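 note: 0% = growth of vehicle-treated yeast cultures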; conditions: S. cerevisiae wt2 strain growth inhibition, stronger effect = higher value
# How it was run: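 Values express reduction in yeast growth under compound treatment, referenced to vehicle-treated cells.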
# [13] = NCI Yeast Anticancer Drug Screen. Data for the mlh1 strain (AID 171);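 note: 0% = growth of vehicle-treated control cultures of the same strain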; conditions: S. cerevisiae mlh1 strain growth inhibition, stronger effect = higher value
# How it was run: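 Steps: expose the defined-mutant yeast strain to compound; expose a parallel culture to vehicle; measure growth; express compound effect as inhibition relative to the vehicle culture.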
# [14] = NCI Yeast Anticancer Drug Screen. Data for the sgs1 strain (AID 173);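 note: 0% = growth of vehicle-only control cultures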; conditions: S. cerevisiae sgs1 mutant, stronger effect = higher value
# How it was run: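 Treat defined-mutant yeast with compound; measure growth; calculate inhibition relative to vehicle-treated cells.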
# [15] = NCI Yeast Anticancer Drug Screen. Data for the mlh1 rad18 strain (AID 175); conditions: S. cerevisiae mlh1 rad18 strain growth inhibition, stronger effect = higher value
# How it was run: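 Test agents were incubated with a yeast strain of defined genotype (DNA damage repair defect). Inhibition of growth was derived by comparison with vehicle-exposed cultures.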
# [16] = NCI Yeast Anticancer Drug Screen. Data for the rad18 strain (AID 177); conditions: S. cerevisiae rad18 mutant growth inhibition, stronger effect = higher value
# How it was run: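 A genetically defined yeast mutant impaired in DNA damage repair was treated with test compounds, then its growth was measured against cultures receiving vehicle alone.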
# [17] = at 5.0 µM (retest, dose inferred, filed as 0.5)
# [18] = at 50.0 µM (retest, dose inferred, filed as 5.0)
smiles,measurement,setting,value
Cc1cc(S(=O)(=O)/N=C(/NN)NNc2cccc(C(F)(F)F)n2)c(S)cc1Cl,growth inhibition,[1]; at 1.2 µM,1%
same,growth inhibition,[1]; at 3.7 µM,-1%
same,growth inhibition,[1]; at 11.0 µM,-2%
same,growth inhibition,[1]; at 33.0 µM,-4%
same,growth inhibition,[1]; at 100.0 µM,23%
same,growth inhibition,[2]; at 1.2 µM,0%
same,growth inhibition,[2]; at 3.7 µM,-2%
same,growth inhibition,[2]; at 11.0 µM,-2%
same,growth inhibition,[2]; at 33.0 µM,-7%
same,growth inhibition,[2]; at 100.0 µM,10%
same,growth inhibition,[3]; at 1.2 µM,-8%
same,growth inhibition,[3]; at 3.7 µM,-24%
same,growth inhibition,[3]; at 11.0 µM,-28%
same,growth inhibition,[3]; at 33.0 µM,-52%
same,growth inhibition,[3]; at 100.0 µM,-50%
same,growth inhibition,[4]; at 1.2 µM,-3%
same,growth inhibition,[4]; at 3.7 µM,-3%
same,growth inhibition,[4]; at 11.0 µM,-5%
same,growth inhibition,[4]; at 33.0 µM,10%
same,growth inhibition,[4]; at 100.0 µM,18%
same,growth inhibition,[5]; at 1.2 µM,0%
same,growth inhibition,[5]; at 3.7 µM,-2%
same,growth inhibition,[5]; [17],1%
same,growth inhibition,[5]; at 11.0 µM,-3%
same,growth inhibition,[5]; at 33.0 µM,-3%
same,growth inhibition,[5]; [18],52%
same,growth inhibition,[5]; at 50.0 µM,-7.1%
same,growth inhibition,[5]; at 100.0 µM,10%
same,growth inhibition,[6]; at 1.2 µM,0%
same,growth inhibition,[6]; at 3.7 µM,2%
same,growth inhibition,[6]; [17],-7%
same,growth inhibition,[6]; at 11.0 µM,-3%
same,growth inhibition,[6]; at 33.0 µM,-7%
same,growth inhibition,[6]; [18],8%
same,growth inhibition,[6]; at 50.0 µM,7.75%
same,growth inhibition,[6]; at 100.0 µM,16%
same,growth inhibition,[7]; at 1.2 µM,-1%
same,growth inhibition,[7]; at 3.7 µM,-1%
same,growth inhibition,[7]; at 11.0 µM,1%
same,growth inhibition,[7]; at 33.0 µM,-1%
same,growth inhibition,[7]; at 100.0 µM,14%
same,growth inhibition,[8]; [17],-10%
same,growth inhibition,[8]; [18],44%
same,growth inhibition,[8]; at 50.0 µM,30.6%
same,growth inhibition,[9]; at 1.2 µM,3%
same,growth inhibition,[9]; at 3.7 µM,1%
same,growth inhibition,[9]; at 11.0 µM,-2%
same,growth inhibition,[9]; at 33.0 µM,-12%
same,growth inhibition,[9]; at 100.0 µM,3%
same,growth inhibition,[10]; [17],4%
same,growth inhibition,[10]; [18],25%
same,growth inhibition,[10]; at 50.0 µM,41.5%
same,growth inhibition,[11]; at 1.2 µM,4%
same,growth inhibition,[11]; at 3.7 µM,1%
same,growth inhibition,[11]; [17],-4%
same,growth inhibition,[11]; at 11.0 µM,-3%
same,growth inhibition,[11]; at 33.0 µM,-4%
same,growth inhibition,[11]; [18],47%
same,growth inhibition,[11]; at 50.0 µM,-17.4%
same,growth inhibition,[11]; at 100.0 µM,12%
same,growth inhibition,[12]; at 1.2 µM,0%
same,growth inhibition,[12]; at 3.7 µM,-2%
same,growth inhibition,[12]; at 11.0 µM,-3%
same,growth inhibition,[12]; at 33.0 µM,-5%
same,growth inhibition,[12]; at 100.0 µM,18%
same,growth inhibition,[13]; at 1.2 µM,-3%
same,growth inhibition,[13]; at 3.7 µM,-2%
same,growth inhibition,[13]; at 11.0 µM,-4%
same,growth inhibition,[13]; at 33.0 µM,-5%
same,growth inhibition,[13]; at 100.0 µM,19%
same,growth inhibition,[14]; at 1.2 µM,-1%
same,growth inhibition,[14]; at 3.7 µM,1%
same,growth inhibition,[14]; at 11.0 µM,-2%
same,growth inhibition,[14]; at 33.0 µM,-1%
same,growth inhibition,[14]; at 100.0 µM,25%
same,growth inhibition,[15]; [17],21%
same,growth inhibition,[15]; [18],52%
same,growth inhibition,[15]; at 50.0 µM,19.6%
same,growth inhibition,[16]; at 1.2 µM,0%
same,growth inhibition,[16]; at 3.7 µM,-1%
same,growth inhibition,[16]; at 11.0 µM,-6%
same,growth inhibition,[16]; at 33.0 µM,-3%
same,growth inhibition,[16]; at 100.0 µM,16%
CC(C)(Br)C(=O)/C=C/c1ccc(Cl)c(Cl)c1,growth inhibition,[1]; at 1.2 µM,2%
same,growth inhibition,[1]; at 3.7 µM,3%
same,growth inhibition,[1]; at 11.0 µM,-1%
same,growth inhibition,[1]; at 33.0 µM,2%
same,growth inhibition,[1]; at 100.0 µM,-4%
same,growth inhibition,[2]; at 1.2 µM,-2%
same,growth inhibition,[2]; at 3.7 µM,-1%
same,growth inhibition,[2]; at 11.0 µM,-3%
same,growth inhibition,[2]; at 33.0 µM,0%
same,growth inhibition,[2]; at 100.0 µM,1%
same,growth inhibition,[3]; at 1.2 µM,4%
same,growth inhibition,[3]; at 3.7 µM,3%
same,growth inhibition,[3]; at 11.0 µM,3%
same,growth inhibition,[3]; at 33.0 µM,3%
same,growth inhibition,[3]; at 100.0 µM,3%
same,growth inhibition,[4]; at 1.2 µM,-4%
same,growth inhibition,[4]; at 3.7 µM,0%
same,growth inhibition,[4]; at 11.0 µM,-1%
same,growth inhibition,[4]; at 33.0 µM,0%
same,growth inhibition,[4]; at 100.0 µM,0%
same,growth inhibition,[5]; at 1.2 µM,4%
same,growth inhibition,[5]; at 3.7 µM,3%
same,growth inhibition,[5]; [17],17%
same,growth inhibition,[5]; at 11.0 µM,1%
same,growth inhibition,[5]; at 33.0 µM,4%
same,growth inhibition,[5]; [18],64%
same,growth inhibition,[5]; at 50.0 µM,87.4% (active)
same,growth inhibition,[5]; at 100.0 µM,4%
same,growth inhibition,[6]; at 1.2 µM,-1%
same,growth inhibition,[6]; at 3.7 µM,1%
same,growth inhibition,[6]; [17],16%
same,growth inhibition,[6]; at 11.0 µM,-1%
same,growth inhibition,[6]; at 33.0 µM,1%
same,growth inhibition,[6]; [18],49%
same,growth inhibition,[6]; at 50.0 µM,48.2%
same,growth inhibition,[6]; at 100.0 µM,-1%
same,growth inhibition,[7]; at 1.2 µM,4%
same,growth inhibition,[7]; at 3.7 µM,2%
same,growth inhibition,[7]; at 11.0 µM,1%
same,growth inhibition,[7]; at 33.0 µM,2%
same,growth inhibition,[7]; at 100.0 µM,3%
same,growth inhibition,[8]; [17],33%
same,growth inhibition,[8]; [18],77% (active)
same,growth inhibition,[8]; at 50.0 µM,85.8% (active)
same,growth inhibition,[9]; at 1.2 µM,-3%
same,growth inhibition,[9]; at 3.7 µM,-1%
same,growth inhibition,[9]; at 11.0 µM,-5%
same,growth inhibition,[9]; at 33.0 µM,0%
same,growth inhibition,[9]; at 100.0 µM,0%
same,growth inhibition,[10]; [17],7%
same,growth inhibition,[10]; [18],28%
same,growth inhibition,[10]; at 50.0 µM,52%
same,growth inhibition,[11]; at 1.2 µM,-2%
same,growth inhibition,[11]; at 3.7 µM,-3%
same,growth inhibition,[11]; [17],7%
same,growth inhibition,[11]; at 11.0 µM,-2%
same,growth inhibition,[11]; at 33.0 µM,-1%
same,growth inhibition,[11]; [18],56%
same,growth inhibition,[11]; at 50.0 µM,78.9% (active)
same,growth inhibition,[11]; at 100.0 µM,-2%
same,growth inhibition,[12]; at 1.2 µM,-5%
same,growth inhibition,[12]; at 3.7 µM,-10%
same,growth inhibition,[12]; at 11.0 µM,-12%
same,growth inhibition,[12]; at 33.0 µM,-10%
same,growth inhibition,[12]; at 100.0 µM,-8%
same,growth inhibition,[13]; at 1.2 µM,-2%
same,growth inhibition,[13]; at 3.7 µM,-1%
same,growth inhibition,[13]; at 11.0 µM,-2%
same,growth inhibition,[13]; at 33.0 µM,1%
same,growth inhibition,[13]; at 100.0 µM,3%
same,growth inhibition,[14]; at 1.2 µM,-1%
same,growth inhibition,[14]; at 3.7 µM,-3%
same,growth inhibition,[14]; at 11.0 µM,12%
same,growth inhibition,[14]; at 33.0 µM,7%
same,growth inhibition,[14]; at 100.0 µM,17%
same,growth inhibition,[15]; [17],27%
same,growth inhibition,[15]; [18],78% (active)
same,growth inhibition,[15]; at 50.0 µM,82.8% (active)
same,growth inhibition,[16]; at 1.2 µM,3%
same,growth inhibition,[16]; at 3.7 µM,6%
same,growth inhibition,[16]; at 11.0 µM,3%
same,growth inhibition,[16]; at 33.0 µM,7%
same,growth inhibition,[16]; at 100.0 µM,50%
